# Assay results from PMC5540273 (PLoS ONE, 2017).
# Values joined by “and” are separate entries in the source; they are usually repeats but may differ in a detail not shown here. Identical values can stand only once. Like-named read-outs stand apart in the source and are kept apart here.
# Key:
# Conditions in all cases: concentration: 1 μM, replicates: in singlicate, n = 1
# MAP4K3 = test system: MAP4K3
# MAP4K4 = test system: MAP4K4
# MAP4K5 = test system: MAP4K5
# MAPKAPK2 = test system: MAPKAPK2
# MAPKAPK5 = test system: MAPKAPK5
# MARK1 = test system: MARK1
# MARK2 = test system: MARK2
# MARK3 = test system: MARK3
# MARK4 = test system: MARK4
# MAST1 = test system: MAST1
# MEK1 = test system: T1, MEK1
# T1 construct: gene MAP2K1
# MEK2 = test system: T2, MEK2
# T2 construct: gene MAP2K2
# MEK3 = test system: T3, MEK3
# T3 construct: gene MAP2K3
# MEK4 = test system: T4, MEK4
# T4 construct: gene MAP2K4
# MEK5 = test system: T5, MEK5
# T5 construct: gene MAP2K5
# MEK6 = test system: T6, MEK6
# T6 construct: gene MAP2K6
# MELK = test system: MELK
# MERTK = test system: MERTK
# MET = test system: MET
# MINK = test system: T7, MINK
# T7 construct: gene MINK1
# 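Note: KINOMEscan kinase panel screen.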
smiles,measurement,setting,value
Cl.Cl.Cl.Fc1ccc(-c2ncn(C3CCNCC3)c2-c2ccnc(Nc3ccccc3)n2)cc1 [SB-238039],%Inh,MAP4K3; 1 µM,41% and 5%
same,%Inh,MAP4K4; 1 µM,74% and 60%
same,%Inh,MAP4K5; 1 µM,94.1% and 85%
same,%Inh,MAPKAPK2; 1 µM,2% and 33%
same,%Inh,MAPKAPK5; 1 µM,0% and 9%
same,%Inh,MARK1; 1 µM,13% and 10%
same,%Inh,MARK2; 1 µM,43% and 42%
same,%Inh,MARK3; 1 µM,10% and 0%
same,%Inh,MARK4; 1 µM,27% and 11%
same,%Inh,MAST1; 1 µM,52% and 37%
same,%Inh,MEK1; 1 µM,36% and 3%
same,%Inh,MEK2; 1 µM,58% and 26%
same,%Inh,MEK3; 1 µM,45% and 44%
same,%Inh,MEK4; 1 µM,31% and 6%
same,%Inh,MEK5; 1 µM,47% and 18%
same,%Inh,MEK6; 1 µM,59% and 42%
same,%Inh,MELK; 1 µM,51% and 31%
same,%Inh,MERTK; 1 µM,15% and 0%
same,%Inh,MET; 1 µM,8% and 0%
same,%Inh,MINK; 1 µM,89% and 88%
O=c1cc(N2CCOCC2)nc2n(Cc3cccc(Cl)c3Cl)c(C3CC3)nn12 [GSK2358994],%Inh,MAP4K3,0%
same,%Inh,MAP4K4,0%
same,%Inh,MAP4K5,0%
same,%Inh,MAPKAPK2,1%
same,%Inh,MAPKAPK5,0%
same,%Inh,MARK1,0%
same,%Inh,MARK2,0%
same,%Inh,MARK3,0%
same,%Inh,MARK4,4%
same,%Inh,MAST1,4%
same,%Inh,MEK1,17%
same,%Inh,MEK2,13%
same,%Inh,MEK3,22%
same,%Inh,MEK4,0%
same,%Inh,MEK5,6%
same,%Inh,MEK6,17%
same,%Inh,MELK,3%
same,%Inh,MERTK,34%
same,%Inh,MET,0%
same,%Inh,MINK,0%
COC(=O)Nc1nc2cc(Oc3ccc(NC(=O)Nc4cc(F)ccc4F)cc3)ccc2[nH]1.Cl [GW701424],%Inh,MAP4K3,0%
same,%Inh,MAP4K4,0%
same,%Inh,MAP4K5,0%
same,%Inh,MAPKAPK2,13%
same,%Inh,MAPKAPK5,0%
same,%Inh,MARK1,0%
same,%Inh,MARK2,0%
same,%Inh,MARK3,3%
same,%Inh,MARK4,0%
same,%Inh,MAST1,5%
same,%Inh,MEK1,0%
same,%Inh,MEK2,0%
same,%Inh,MEK3,0%
same,%Inh,MEK4,15%
same,%Inh,MEK5,12%
same,%Inh,MEK6,0%
same,%Inh,MELK,10%
same,%Inh,MERTK,90.8%
same,%Inh,MET,40%
same,%Inh,MINK,5%
O=C(NCCNc1ccnc(Nc2ccc(F)cc2)n1)c1cc2ccccc2s1 [GSK1379874],%Inh,MAP4K3,0%
same,%Inh,MAP4K4,0%
same,%Inh,MAP4K5,3%
same,%Inh,MAPKAPK2,0%
same,%Inh,MAPKAPK5,0%
same,%Inh,MARK1,0%
same,%Inh,MARK2,0%
same,%Inh,MARK3,0%
same,%Inh,MARK4,0%
same,%Inh,MAST1,0%
same,%Inh,MEK1,0%
same,%Inh,MEK2,0%
same,%Inh,MEK3,41%
same,%Inh,MEK4,29%
same,%Inh,MEK5,22%
same,%Inh,MEK6,0%
same,%Inh,MELK,0%
same,%Inh,MERTK,0%
same,%Inh,MET,0%
same,%Inh,MINK,7%
O=c1cc(N2CCOCC2)nc2n(Cc3cccc(F)c3)ccn12 [GSK2297430],%Inh,MAP4K3,11%
same,%Inh,MAP4K4,9%
same,%Inh,MAP4K5,4%
same,%Inh,MAPKAPK2,12%
same,%Inh,MAPKAPK5,0%
same,%Inh,MARK1,0%
same,%Inh,MARK2,0%
same,%Inh,MARK3,0%
same,%Inh,MARK4,10%
same,%Inh,MAST1,0%
same,%Inh,MEK1,0%
same,%Inh,MEK2,0%
same,%Inh,MEK3,0%
same,%Inh,MEK4,0%
same,%Inh,MEK5,31%
same,%Inh,MEK6,0%
same,%Inh,MELK,18%
same,%Inh,MERTK,16%
same,%Inh,MET,0%
same,%Inh,MINK,0%
Cc1cn2c(=O)cc(N3CCOCC3)nc2n1Cc1cccc(Cl)c1Cl [GSK2334006],%Inh,MAP4K3,5%
same,%Inh,MAP4K4,16%
same,%Inh,MAP4K5,19%
same,%Inh,MAPKAPK2,28%
same,%Inh,MAPKAPK5,0%
same,%Inh,MARK1,0%
same,%Inh,MARK2,0%
same,%Inh,MARK3,2%
same,%Inh,MARK4,0%
same,%Inh,MAST1,0%
same,%Inh,MEK1,11%
same,%Inh,MEK2,0%
same,%Inh,MEK3,0%
same,%Inh,MEK4,17%
same,%Inh,MEK5,54%
same,%Inh,MEK6,0%
same,%Inh,MELK,17%
same,%Inh,MERTK,5%
same,%Inh,MET,0%
same,%Inh,MINK,0%
O=C1Cc2cc(Nc3nc(NCc4cccc(S(=O)(=O)C(F)(F)F)c4)ncc3C(F)(F)F)ccc2N1,%Inh,MAP4K3,13%
same,%Inh,MAP4K4,0%
same,%Inh,MAP4K5,0%
same,%Inh,MAPKAPK2,4%
same,%Inh,MAPKAPK5,30%
same,%Inh,MARK1,5%
same,%Inh,MARK2,0%
same,%Inh,MARK3,19%
same,%Inh,MARK4,6%
same,%Inh,MAST1,0%
same,%Inh,MEK1,0%
same,%Inh,MEK2,0%
same,%Inh,MEK3,15%
same,%Inh,MEK4,30%
same,%Inh,MEK5,0%
same,%Inh,MEK6,14%
same,%Inh,MELK,0%
same,%Inh,MERTK,0%
same,%Inh,MET,0%
same,%Inh,MINK,0%
CN(C1=C(c2ccccc2)C(=O)NC1=O)c1ccccc1 [SB-334860],%Inh,MAP4K3,8%
same,%Inh,MAP4K4,16%
same,%Inh,MAP4K5,9%
same,%Inh,MAPKAPK2,8%
same,%Inh,MAPKAPK5,0%
same,%Inh,MARK1,0%
same,%Inh,MARK2,3%
same,%Inh,MARK3,0%
same,%Inh,MARK4,0%
same,%Inh,MAST1,0%
same,%Inh,MEK1,0%
same,%Inh,MEK2,0%
same,%Inh,MEK3,7%
same,%Inh,MEK4,14%
same,%Inh,MEK5,34%
same,%Inh,MEK6,0%
same,%Inh,MELK,24%
same,%Inh,MERTK,0%
same,%Inh,MET,0%
same,%Inh,MINK,23%
CCCCCc1nc2c(N)ncnc2n1CCCCC [SKF-97255],%Inh,MAP4K3,2%
same,%Inh,MAP4K4,0%
same,%Inh,MAP4K5,0%
same,%Inh,MAPKAPK2,0%
same,%Inh,MAPKAPK5,0%
same,%Inh,MARK1,24%
same,%Inh,MARK2,0%
same,%Inh,MARK3,20%
same,%Inh,MARK4,31%
same,%Inh,MAST1,25%
same,%Inh,MEK1,15%
same,%Inh,MEK2,28%
same,%Inh,MEK3,34%
same,%Inh,MEK4,18%
same,%Inh,MEK5,32%
same,%Inh,MEK6,15%
same,%Inh,MELK,0%
same,%Inh,MERTK,17%
same,%Inh,MET,0%
same,%Inh,MINK,0%
CN(C(=O)c1ccc(-c2cc(-c3c[nH]nc3-c3ccccn3)ccn2)cc1)C1CCOCC1 [GW810083],%Inh,MAP4K3,0%
same,%Inh,MAP4K4,9%
same,%Inh,MAP4K5,0%
same,%Inh,MAPKAPK2,0%
same,%Inh,MAPKAPK5,0%
same,%Inh,MARK1,9%
same,%Inh,MARK2,36%
same,%Inh,MARK3,0%
same,%Inh,MARK4,30%
same,%Inh,MAST1,38%
same,%Inh,MEK1,0%
same,%Inh,MEK2,0%
same,%Inh,MEK3,14%
same,%Inh,MEK4,0%
same,%Inh,MEK5,5%
same,%Inh,MEK6,0%
same,%Inh,MELK,41%
same,%Inh,MERTK,0%
same,%Inh,MET,0%
same,%Inh,MINK,8%
